Values without a mark were called inactive. Results filed as inconclusive are left out. Entries that show only a call come without a potency. Calls of active or inactive are those of the source. Unless noted, calls follow the shape of the full dose curve.
How the values were obtained:
[1] = target: Gonadotropin-releasing hormone receptor (Homo sapiens) (UniProt P30968); test: Human gonadotropin-releasing hormone receptor (GnRHR) small molecule agonists, calcium flux assay in GnRHR-HEK293 cells (AID 1920063); also: nearly all actives have a fitted effect of over 35% in size
Sequence of Gonadotropin-releasing hormone receptor (Homo sapiens) (P30968 whole entry, looked up): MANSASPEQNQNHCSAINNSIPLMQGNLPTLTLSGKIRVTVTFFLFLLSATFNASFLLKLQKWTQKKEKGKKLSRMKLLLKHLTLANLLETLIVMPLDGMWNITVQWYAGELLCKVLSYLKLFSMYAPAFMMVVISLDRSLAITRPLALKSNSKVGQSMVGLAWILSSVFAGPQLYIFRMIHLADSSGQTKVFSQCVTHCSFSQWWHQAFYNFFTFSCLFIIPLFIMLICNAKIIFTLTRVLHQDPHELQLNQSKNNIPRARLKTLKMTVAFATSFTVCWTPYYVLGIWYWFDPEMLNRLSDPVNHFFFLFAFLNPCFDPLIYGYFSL
Summary of the method: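 Calcium flux, agonist mode, human GnRHR stably integrated in HEK293; dye 1 h at 37 C before compound; Ex/Em=480/540 kinetic read, 3 min; 15 concentrations, triplicate.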

[2] = target: KiSS-1 receptor (Homo sapiens) (UniProt Q969F8); test: Human kisspeptin (KISS1R) small molecule agonists, calcium flux assay in KISS1R-HEK293 cells (AID 1920064; active = well fitted activation curve with a large enough effect in the repeat runs)
Sequence of KiSS-1 receptor (Homo sapiens) (Q969F8 whole entry, looked up): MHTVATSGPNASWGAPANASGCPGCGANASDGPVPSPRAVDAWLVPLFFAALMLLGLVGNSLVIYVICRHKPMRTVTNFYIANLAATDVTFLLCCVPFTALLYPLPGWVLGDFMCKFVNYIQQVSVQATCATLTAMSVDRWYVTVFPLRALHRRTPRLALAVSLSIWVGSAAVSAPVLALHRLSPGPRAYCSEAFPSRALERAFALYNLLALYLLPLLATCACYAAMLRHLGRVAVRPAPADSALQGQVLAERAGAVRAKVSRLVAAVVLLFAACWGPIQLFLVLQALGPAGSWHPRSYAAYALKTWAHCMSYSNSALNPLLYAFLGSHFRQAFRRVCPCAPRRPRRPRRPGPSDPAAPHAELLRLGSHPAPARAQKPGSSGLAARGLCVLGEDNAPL
Summary of the method: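 Triplicate 15-concentration series were applied to dye-loaded human KISS1R HEK293 cells, and agonist-evoked calcium fluorescence was captured for 3 min.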

[3] = G protein-coupled receptor (GPCR) small molecule agonists, calcium flux assay: HEK293 wild type cell line counter screen (AID 1920065)
Summary of the method: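 Non-specific calcium responders were flagged by adding DMSO-dissolved compounds to dye-loaded cells and reading 480/540 nm fluorescence each second for 3 min; ATP served as positive control.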

[4] = p53 small molecule agonists, cell-based qHTS assay with rat liver microsomes: qHTS cell viability counter screen (AID 1963580); also: nearly all actives have a fitted effect of over 45% in size; also: potency is read from the fitted curve at half-maximal effect
Summary of the method: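 Rat liver microsome (0.5 mg/mL final) and NADPH (0.5 mg/mL final) co-incubation with compounds for 16 h at 37 C on HCT-116 p53RE-bla cells; cytotoxicity taken from intracellular ATP luminescence.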

[5] = p53 small molecule agonists, cell-based qHTS assay: qHTS cell viability counter screen (AID 1963581); also: nearly all actives have a fitted effect of over 45% in size
Summary of the method: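 Multiplexed with the reporter read, a CellTiter-Glo step (30 min, room temperature) gauges ATP-based viability of HCT-116 p53RE-bla cells after 16 h compound incubation at 37 C.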

[6] = target: 5-hydroxytryptamine receptor 2A (Homo sapiens) (UniProt P28223); test: 5-hydroxytryptamine receptor 2A (HTR2A) small molecule antagonists, cell-based qHTS assay (AID 1963586); also: nearly all actives have a fitted effect of over 45% in size; also: potency is read from the fitted curve at half-maximal effect
Sequence of 5-hydroxytryptamine receptor 2A (Homo sapiens) (P28223 whole entry, looked up): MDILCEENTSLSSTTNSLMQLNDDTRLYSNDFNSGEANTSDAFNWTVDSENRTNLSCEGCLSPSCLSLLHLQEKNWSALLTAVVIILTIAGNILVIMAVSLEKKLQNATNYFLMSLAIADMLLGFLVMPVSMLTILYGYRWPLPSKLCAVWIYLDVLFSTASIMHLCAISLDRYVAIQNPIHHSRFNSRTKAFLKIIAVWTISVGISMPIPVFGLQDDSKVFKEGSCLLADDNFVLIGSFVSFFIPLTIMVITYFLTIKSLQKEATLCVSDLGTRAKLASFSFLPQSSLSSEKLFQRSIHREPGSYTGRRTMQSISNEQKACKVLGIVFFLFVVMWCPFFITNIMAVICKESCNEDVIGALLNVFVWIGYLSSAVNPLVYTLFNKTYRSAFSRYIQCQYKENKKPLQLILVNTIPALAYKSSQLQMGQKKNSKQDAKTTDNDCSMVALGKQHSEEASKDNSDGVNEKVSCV
Summary of the method: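 CHO cells stably expressing human HTR2A were plated for 18 h at 37 C, then loaded with calcium dye for 1 h. Compounds were preincubated 5 min at room temperature before DOI (4 nM solution) was added. Kinetic fluorescence was read for 3 min.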

[7] = target: 5-hydroxytryptamine receptor 2A (Homo sapiens) (UniProt P28223); test: 5-hydroxytryptamine receptor 2A (HTR2A) small molecule agonists, cell-based qHTS assay (AID 1963587); also: nearly all actives have a fitted effect of over 30% in size
Summary of the method: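 Kinetic calcium-flux fluorescence (2 min, 1 sec intervals) after compound addition in agonist mode. HTR2A-CHO cells were cultured 18 h, then dye-loaded 1 h at 37 C.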

[8] = target: Muscarinic acetylcholine receptor M1 (Homo sapiens) (UniProt P11229); test: Cholinergic receptor muscarinic 1 (CHRM1) small molecule antagonists, cell-based qHTS assay (AID 1963588); also: nearly all actives have a fitted effect of over 40% in size; also: potency is read from the fitted curve at half-maximal effect
Sequence of Muscarinic acetylcholine receptor M1 (Homo sapiens) (P11229 whole entry, looked up): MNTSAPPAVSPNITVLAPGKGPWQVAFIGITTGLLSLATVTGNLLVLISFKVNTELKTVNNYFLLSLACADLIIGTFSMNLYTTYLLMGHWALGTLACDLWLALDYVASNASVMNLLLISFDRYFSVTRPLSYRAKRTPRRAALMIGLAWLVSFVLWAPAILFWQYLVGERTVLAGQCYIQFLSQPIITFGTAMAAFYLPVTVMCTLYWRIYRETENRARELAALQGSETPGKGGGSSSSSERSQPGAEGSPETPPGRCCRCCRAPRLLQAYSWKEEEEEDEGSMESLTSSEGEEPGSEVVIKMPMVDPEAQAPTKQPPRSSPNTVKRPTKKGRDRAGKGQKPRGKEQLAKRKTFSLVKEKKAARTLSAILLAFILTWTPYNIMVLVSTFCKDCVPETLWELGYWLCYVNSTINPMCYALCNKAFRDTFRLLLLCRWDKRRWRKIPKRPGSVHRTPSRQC
Summary of the method: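 Compounds were tested at 15 concentrations in three independent runs. Dye-loaded CHRM1-CHO cells were exposed 5 min at room temperature before stimulation by acetylcholine added at 50nM. Intracellular calcium was read kinetically on FDSS for 3 min.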

[9] = target: Muscarinic acetylcholine receptor M1 (Homo sapiens) (UniProt P11229); test: Cholinergic receptor muscarinic 1 (CHRM1) small molecule agonists, cell-based qHTS assay (AID 1963589); also: nearly all actives have a fitted effect of over 35% in size
Summary of the method: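 qHTS, 15-point titration, 3 independent runs: compounds pin-transferred onto dye-loaded CHRM1-CHO cells (human M1), calcium fluorescence followed every second to detect agonism.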

[10] = target: D(2) dopamine receptor (Homo sapiens) (UniProt P14416); test: Dopamine D2 receptor (DRD2) small molecule agonists, cell-based qHTS assay (AID 1963594); also: nearly all actives have a fitted effect of over 35% in size
Sequence of D(2) dopamine receptor (Homo sapiens) (P14416 whole entry, looked up): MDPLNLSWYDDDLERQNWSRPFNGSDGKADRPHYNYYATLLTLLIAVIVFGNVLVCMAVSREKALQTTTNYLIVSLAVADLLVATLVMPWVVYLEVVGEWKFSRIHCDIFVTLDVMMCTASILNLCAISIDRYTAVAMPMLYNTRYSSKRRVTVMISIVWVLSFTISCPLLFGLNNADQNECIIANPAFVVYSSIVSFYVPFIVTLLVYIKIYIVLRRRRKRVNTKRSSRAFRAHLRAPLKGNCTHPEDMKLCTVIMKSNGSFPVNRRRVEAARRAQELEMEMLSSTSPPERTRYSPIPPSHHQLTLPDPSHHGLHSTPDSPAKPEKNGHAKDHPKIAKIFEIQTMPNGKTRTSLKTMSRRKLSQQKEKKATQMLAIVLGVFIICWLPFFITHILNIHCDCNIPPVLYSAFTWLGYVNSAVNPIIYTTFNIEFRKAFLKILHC
Summary of the method: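 cAMP accumulation in DRD2-HEK293 cells measured by HTRF after 1 h detection; compounds added 10 min before NKH477 (200nM […]) forskolin-analogue stimulation, 30 min at room temperature, with Ro20-1724 present at 0.1 mM final.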

[11] = target: D(2) dopamine receptor (Homo sapiens) (UniProt P14416); test: Dopamine D2 receptor (DRD2) small molecule antagonists, cell-based qHTS assay (AID 1963595; active = well fitted inhibition curve with a large enough effect in the signal ratio in the repeat runs, with a control signal flat; the % refers to the signal ratio)
Summary of the method: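 HEK293 cells stably expressing DRD2, preincubated with 0.1 mM Ro20-1724 and compounds 10 min, were stimulated with 200 nM NKH477 plus 12 nM quinpirole for 30 min at room temperature; cAMP measured by HTRF (665/620 nm).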

[12] = p53 small molecule agonists, cell-based qHTS assay with human liver microsomes: qHTS cell viability counter screen (AID 1963579); also: nearly all actives have a fitted effect of over 45% in size; also: potency is read from the fitted curve at half-maximal effect
Summary of the method: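 In this multiplexed counter screen, the reporter plates were subsequently treated with CellTiter-Glo so that cell viability, reflected by luminescence, could be recorded for p53RE-bla cells dosed 16 h with compounds under microsomal activation (HLM and NADPH).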

[13] = target: Beta-2 adrenergic receptor (Homo sapiens) (UniProt P07550); test: Adrenergic beta2 receptor (ADRB2) small molecule antagonists, cell-based qHTS assay (AID 1963592); also: series mostly up to about 92 µM; nearly all actives have a fitted effect of over 50% in size
Sequence of Beta-2 adrenergic receptor (Homo sapiens) (P07550 whole entry, looked up): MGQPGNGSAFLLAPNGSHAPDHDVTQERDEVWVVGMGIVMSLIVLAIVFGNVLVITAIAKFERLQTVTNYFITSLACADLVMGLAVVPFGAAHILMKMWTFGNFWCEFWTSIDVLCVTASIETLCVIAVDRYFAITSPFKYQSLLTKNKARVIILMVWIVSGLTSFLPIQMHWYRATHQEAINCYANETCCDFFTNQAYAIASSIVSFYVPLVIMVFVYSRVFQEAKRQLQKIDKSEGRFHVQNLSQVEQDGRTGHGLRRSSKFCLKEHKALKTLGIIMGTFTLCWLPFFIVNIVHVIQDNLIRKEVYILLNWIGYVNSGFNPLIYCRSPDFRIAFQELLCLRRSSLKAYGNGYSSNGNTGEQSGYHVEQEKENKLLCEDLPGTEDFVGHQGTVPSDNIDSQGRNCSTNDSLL
Summary of the method: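 Assay format: CHO-ADRB2 cells, 18-20hr seeding at 37C/5% CO2, then compound plus 1nM isoproterenol agonist mix for 0.5hr RT. Homogeneous time-resolved fluorescence cAMP detection after 1hr, expressed as 665/615 nm ratio.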

[14] = p53 small molecule agonists, cell-based qHTS assay with rat liver microsomes (AID 1963578); also: potency is read from the fitted curve at half-maximal effect
Summary of the method: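 With rat liver microsomes and NADPH present (0.5 mg/mL final each), p53RE-bla cells are treated with compound for 16 h at 37 C. LiveBLAzer detection mixture is then applied for 2 h at room temperature in the dark.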

[15] = p53 small molecule agonists, cell-based qHTS assay (AID 1963582; active = well fitted activation curve with a large enough effect in the signal ratio in the repeat runs, not every such curve was filed as active; the % refers to the signal ratio)
Summary of the method: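 Beta-lactamase reporter cells (p53RE-bla) treated with compounds for 16 h at 37 C; FRET substrate, 2 h, room temperature; fluorescence intensity.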

[16] = cAMP Responsive Elements (CRE) small molecule agonists, cell-based qHTS assay (AID 1963590)
Summary of the method: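 Quantitative HTS for CRE agonists: HEK 293T CRE-bla cells, overnight plating, 3 h compound incubation at 37 C/5% CO2, then 2 h room-temperature LiveBLAzer B/G FRET substrate loading.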

[17] = target: Beta-2 adrenergic receptor (Homo sapiens) (UniProt P07550); test: Adrenergic beta2 receptor (ADRB2) small molecule agonists, cell-based qHTS assay (AID 1963593);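 also: CHO cells stably overexpressing human ADRB2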
Summary of the method: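 CHO cells stably over-expressing ADRB2 were plated overnight at 37C, then dosed with compounds plus a stimulation mix containing 100uM IBMX and 25uM Ro-20-1724 for 0.5hr at room temperature. cAMP was measured by HTRF competition, 1hr.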

[18] = cAMP Responsive Elements (CRE) small molecule antagonists, cell-based qHTS assay (AID 1963591; active = well fitted inhibition curve with a large enough effect in the signal ratio in the repeat runs, not every such curve was filed as active; the % refers to the signal ratio; also: potency is read from the fitted curve at half-maximal effect)
Summary of the method: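 Fluorescence intensity from cleaved LiveBLAzer B/G substrate (2 h, room temperature) quantified CRE-bla activity in HEK 293T cells exposed 3 h to compound with 0.25 uM final NKH477.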

[19] = p53 small molecule agonists, cell-based qHTS assay with human liver microsomes (AID 1963577);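 also: p53 response element beta-lactamase reporter cells with liver microsomes plus NADPH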
Summary of the method: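 16 h, 37 C exposure of p53RE-bla cells to compounds with human liver microsomes and NADPH (0.5 mg/mL final each); detection via LiveBLAzer mixture, 2 h dark at room temperature.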

Compound	Potency [1]	Potency [2]	Potency [3]	Potency [4]	Potency [5]	Potency [6]	Potency [7]	Potency [8]	Potency [9]	Potency [10]	Potency [11]	Potency [12]	Potency [13]	Potency [14]	Potency [15]	Potency [16]	Potency [17]	Potency [18]	Potency [19]
O=C1N=C(O)CN1/N=C/c1ccc(-c2ccc([N+](=O)[O-])cc2)o1	inactive	inactive	inactive	inactive	inactive	inactive	inactive	inactive	inactive	inactive	inactive								
Nc1nc2ccc([N+](=O)[O-])cc2s1	inactive	inactive	inactive		inactive	3.75 µM (active)	inactive		inactive			28.9 µM (active)	inactive						
O=C(CCCCCCC(=O)Nc1ccccc1)NO	inactive	inactive	inactive	inactive	inactive	inactive	inactive		inactive	inactive		inactive	inactive	inactive	inactive	inactive	inactive		
CO[C@]1(NC(=O)CSC(F)F)C(=O)N2C(C(=O)O)=C(CSc3nnnn3CCO)CO[C@H]21	inactive	inactive	inactive	inactive		inactive	inactive	inactive	inactive	inactive		inactive	inactive	inactive	inactive	inactive	inactive	inactive	
O=C(c1ccccc1)c1ccc(O)cc1	inactive	inactive	inactive	inactive	inactive	inactive	inactive	inactive	inactive	inactive	inactive		inactive					inactive	
O=S(=O)(O)c1ccccc1/C=C/c1ccc(-c2ccc(/C=C/c3ccccc3S(=O)(=O)O)cc2)cc1	inactive	inactive	inactive	inactive	inactive	inactive			inactive	inactive	inactive	inactive	inactive	11.7 µM (active)					
CN1CCCC(CC2c3ccccc3Sc3ccccc32)C1 (configuration not stated)	inactive	inactive	inactive	inactive			inactive	0.0015 µM (active)	inactive					inactive					inactive
Cc1ccc(OC(=O)CC(C)C)cc1	inactive	inactive	inactive	inactive		inactive	inactive	inactive	inactive	inactive		inactive	inactive			inactive	inactive	inactive	
O=c1cc(-c2ccc(O)cc2)oc2cc(O)cc(O)c12	inactive	inactive	inactive	inactive	inactive	inactive	inactive	inactive	inactive	inactive		inactive		inactive					
O=C1C=CC(=O)N1	inactive	inactive	inactive	29.6 µM (active)			inactive	inactive	inactive	inactive		21 µM (active)		inactive					
O=CC=C(c1ccccc1)c1ccccc1	inactive	inactive	inactive	inactive	inactive	42.4 µM (active)	inactive	inactive	inactive	inactive			inactive				inactive	24.5 µM (active)	inactive
C#Cc1cccc(Nc2ncnc3cc(OCCOC)c(OCCOC)cc23)c1	inactive	inactive	inactive	inactive	inactive			inactive	inactive	inactive	inactive	inactive	inactive				inactive		
